Screening data from PubChem BioAssay.
Hits are enriched below; roughly 1.8% of the tested compounds scored in any of these assays.
TLR4 MyD88 comp: blocks binding of human TLR4 to MyD88; O00206+Q99836; hit rate 0.18% among 200,000; inhibition, % at 8.4 µM; HeLa CL3-4 TLR4/MyD88 BLA complementation, FRET ratio; in the data active = inhibition above about 25%;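 note: 0% = vehicle and 100% = reference inhibitor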
NOD2 RIPK2 PPI: blocks binding of human NOD2 to RIPK2 | O43353 | CHO BLA complementation NOD2-RIPK2, CCF4 ratio | inhibition, % at 4.98 µM | hit rate 0.38% among 360,000; in the data active = inhibition above about 21%;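 note: 0% = vehicle only and 100% = reference blocker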
Mcl-1 Bim block: inhibitors of Bim-Mcl-1 interaction, human; inhibition, % at 10 µM; Bead-based flow cytometry, Bim peptide-Mcl-1 binding; hit rate 0.1% among 190,000; AID 1009; in the data active = inhibition above about 40%;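 note: 0% = no compound tracer wells and 100% = peptide blocker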
Mcl1-Noxa inh: Mcl-1/Noxa interaction inhibition; AID 1022; TR-FRET Mcl-1/Noxa peptide binding, 2 h; inhibition, % at 21.7 µM; hit rate 1.5% among 220,000;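 active = compounds that cut the protein-peptide binding signal by more than 50% relative to plate controls in a single-dose test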;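 note: His-tagged Mcl-1 with rhodamine Noxa BH3 peptide and terbium anti-His antibody; 0% = Mcl-1 plus Noxa peptide wells and 100% = peptide-only wells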
Mcl1-Bid inh: Mcl-1/Bid interaction inhibition; TR-FRET Mcl-1/Bid-Dy647 peptide binding, 1536-well; inhibition, % at 21.7 µM; hit rate 0.97% among 220,000; AID 1021;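 active = compounds that cut the binding signal by more than half at the single screening dose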;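 note: His-tagged Mcl-1 with europium anti-His antibody binding Bid BH3 peptide; 0% = Mcl-1 plus peptide wells and 100% = peptide-only wells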
TLR9-MyD88 inh: blocks human TLR9 binding to MyD88; Q9NR96+Q99836; CHO BLA complementation TLR9-MyD88, CCF4 FRET ratio; inhibition, % at 4.98 µM; hit rate 0.21% among 340,000;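 active = inhibition above the mean over all tested compounds plus 3 SD, cut at about 21% in these data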;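 note: 0% = DMSO only wells and 100% = clavulanate BLA inhibitor control wells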
TLR4-MyD88 conf: confirmation of human TLR4-MyD88 binding inhibitors; shares compounds with TLR4 MyD88 comp; HeLa CL3-4 BLA complementation, CCF4 FRET ratio; inhibition, % at 8.4 µM; hit rate 50% among 350;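 active = mean inhibition across three repeat runs above about 25% carried over from the earlier screen, limit read from the data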;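 note: plate controls were DMSO only for no effect and clavulanic acid blocking BLA at full dose for full effect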
BLA inhibitor ct: inhibits beta-lactamase activity, counter-screen to TLR4-MyD88 binding inhibitors. hit rate 63% among 350. HeLa BLA reporter, CCF4 FRET ratio. inhibition, % at 8.4 µM. shares compounds with TLR4 MyD88 comp. AID 1237;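 active = mean inhibition over three repeats above about 26% taken from the earlier screen, limit read from the data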;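 note: HeLa cells stably expressing beta-lactamase reporter as counterscreen for TLR4-MyD88 inhibitors; 0% = DMSO and 100% = clavulanic acid full inhibition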
TLR9-MyD88 cf: confirmation of human TLR9-MyD88 binding inhibitors; inhibition, % at 4.98 µM; CHO TLR9/MyD88 BLA complementation, CCF4 FRET ratio; shares compounds with TLR9-MyD88 inh; hit rate 51% among 680;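 active = mean inhibition across three repeats above about 21% taken from the earlier screen, limit read from the data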;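 note: blue over green emission ratio reports constitutive TLR9 MyD88 association via BLA complementation; 0% = DMSO vehicle wells and 100% = clavulanate BLA inhibitor wells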
Target sequence (Q9NR96 whole entry, looked up): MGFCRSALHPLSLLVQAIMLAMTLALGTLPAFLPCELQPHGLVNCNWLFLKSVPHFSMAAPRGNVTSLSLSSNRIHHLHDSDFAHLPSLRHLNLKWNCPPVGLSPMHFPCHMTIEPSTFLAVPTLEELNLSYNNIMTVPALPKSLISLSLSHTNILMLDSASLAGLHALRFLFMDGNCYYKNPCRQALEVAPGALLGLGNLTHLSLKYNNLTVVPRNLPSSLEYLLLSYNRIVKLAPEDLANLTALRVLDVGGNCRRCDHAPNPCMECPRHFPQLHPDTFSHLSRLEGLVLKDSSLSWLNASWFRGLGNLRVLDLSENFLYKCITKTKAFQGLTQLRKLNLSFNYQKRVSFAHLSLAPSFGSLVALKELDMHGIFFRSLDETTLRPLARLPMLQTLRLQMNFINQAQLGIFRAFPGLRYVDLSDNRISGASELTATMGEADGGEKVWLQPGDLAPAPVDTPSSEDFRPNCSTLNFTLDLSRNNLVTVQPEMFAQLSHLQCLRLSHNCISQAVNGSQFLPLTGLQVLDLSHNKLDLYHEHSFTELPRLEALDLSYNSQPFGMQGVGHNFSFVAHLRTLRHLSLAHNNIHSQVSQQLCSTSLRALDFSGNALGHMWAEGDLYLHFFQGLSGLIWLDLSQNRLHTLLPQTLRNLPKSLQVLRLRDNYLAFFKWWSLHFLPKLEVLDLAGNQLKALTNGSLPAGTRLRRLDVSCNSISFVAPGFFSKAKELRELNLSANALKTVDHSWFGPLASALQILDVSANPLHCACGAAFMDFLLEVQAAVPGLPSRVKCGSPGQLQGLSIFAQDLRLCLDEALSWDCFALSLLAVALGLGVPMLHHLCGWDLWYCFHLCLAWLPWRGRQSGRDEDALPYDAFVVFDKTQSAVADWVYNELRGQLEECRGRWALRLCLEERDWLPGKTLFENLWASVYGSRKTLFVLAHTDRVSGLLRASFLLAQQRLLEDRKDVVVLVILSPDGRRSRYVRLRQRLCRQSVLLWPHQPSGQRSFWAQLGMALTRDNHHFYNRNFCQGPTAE
BLA nonselective: counter-screen for TLR9-MyD88 inhibitors: non-selective beta-lactamase inhibitors; shares compounds with TLR9-MyD88 inh; CHO-BLA cells, CCF4 FRET ratio, BLA reporter; inhibition, % at 4.98 µM; hit rate 7% among 680; AID 540251;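 active = mean inhibition above a 50% cutoff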;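 note: counterscreen of TLR9-MyD88 hits on CMV-driven BLA in CHO-K1 cells; 0% = DMSO alone and 100% = clavulanate blocking BLA; higher means less blue over green ratio so more BLA blockade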
TLR9 CHO cytotox: counter-screen for TLR9-MyD88 inhibitors: cytotoxicity in CHO cells. shares compounds with TLR9-MyD88 inh. luminescence. inhibition, % at 4.98 µM. hit rate 39% among 680; in the data active = inhibition above about 11%
Active calls of the source: *; · = not tested or not shown.

SMILES	TLR4 MyD88 comp	NOD2 RIPK2 PPI	Mcl-1 Bim block	Mcl1-Noxa inh	Mcl1-Bid inh	TLR9-MyD88 inh	TLR4-MyD88 conf	BLA inhibitor ct	TLR9-MyD88 cf	BLA nonselective	TLR9 CHO cytotox
CCCc1cc(C(=O)N2CCCC(C(=O)c3ccc(Cl)cc3)C2)n(C)n1 (stereo not drawn)	·	-1	·	·	·	-16	·	·	·	·	·
Cc1ccc2c(c1)C1C=CCC1C(C(=O)O)N2 (stereo not drawn)	-7	·	9	107*	89*	·	·	·	·	·	·
CO[C@@H]1CN(C)C(=O)c2ccc(NS(=O)(=O)c3c(C)noc3C)cc2OC[C@@H](C)NC[C@@H]1C	·	-2	·	·	·	·	·	·	·	·	·
CC1CCN(C(=O)COC(=O)c2ccccc2NCCO)CC1	·	-4	·	·	·	6	·	·	·	·	·
O=C(OCCN1C(=O)c2cccc3c(N4CCOCC4)ccc(c23)C1=O)c1ccc(Cl)cc1Cl	40*	7	10	-151	-26	38*	58*	86*	68*	69*	29*
CN1/C(=C\C(=O)c2cncc(Br)c2)C(C)(C)c2ccccc21	16	14	-5	-1	-8	22*	·	·	10	14	26*
Nc1nnc(-c2cc3c(ccc4ccccc43)oc2=O)s1	38*	·	0	35	11	·	31*	58*	·	·	·
OCCCc1nc2n(n1)C(c1ccccc1)C=C(c1ccccc1)N2 (stereo not drawn)	35*	64*	-1	7	-26	40*	28*	50*	32*	32	3
CC(C)OCCCNC(=O)Cn1ccc2cc(S(=O)(=O)N3CCCCC3)ccc21	·	1	·	·	·	-4	·	·	·	·	·
O=C1c2cccc3c(O)ccc(c23)C(=O)N1c1ccc(Cl)cc1	·	7	·	·	·	27*	·	·	12	15	0
CCCCCNC(=O)C(c1ccncc1)n1c(=O)c(-c2ccco2)nc2ccccc21 (stereo not drawn)	·	-11	·	·	·	·	·	·	·	·	·
O=C(CCc1nc(-c2ccc(Cl)cc2)no1)NCc1ccccc1CN1CCOCC1	·	-2	·	·	·	8	·	·	·	·	·
CCC(=O)Nc1ccc(SC#N)cc1C	0	2	0	12	-25	-1	·	·	·	·	·
COc1cccc(/C=C/C(=O)c2c(O)cc(C)oc2=O)c1O	26*	2	-2	32	30	-6	-2	0	·	·	·
CN(C)c1ccc(-n2cccc2/C=C/[N+](=O)[O-])cc1	7	15	0	17	-19	0	·	·	·	·	·
Cc1ccc(S(=O)(=O)N[C@H](C(=O)Oc2ccc3c(C(F)(F)F)cc(=O)oc3c2)c2ccccc2)cc1	32*	58*	-1	-11	-23	55*	43*	56*	33*	40	-1
Cc1ccc(NC(=O)c2cccc(C(F)(F)F)c2)cc1NC(=O)c1[nH]cnc1C(N)=O	·	-6	·	·	·	28*	·	·	2	5	-3
Nc1c(C(=O)Nc2nc3ccccc3s2)sc2nc(-c3cccs3)ccc12	65*	-8	4	97*	92*	25*	48*	77*	48*	48	42*
O=C(N=c1ccn(-c2nc3ccccc3nc2NS(=O)(=O)c2ccccc2)cc1)c1cccs1	66*	15	-2	-238	-274	-2	10	15	·	·	·
